Source: PubChem BioAssay (NCATS)
Results filed as inconclusive are left out. Active and inactive are the calls of the source. Calls follow the shape of the dose curve; as a rule, active = well fitted inhibition curve with a large enough effect; inconclusive = small, poorly fitted or top-dose-only effect; inactive = flat fitted curve, though single readings scatter.

Target: Calcium and integrin-binding protein 1 (Homo sapiens) (UniProt Q99828)
Assay: Primary qHTS for Identification of Calcium Integrin Binding Protein 1 (CIB1) Competitor (AID 1508620); also: top concentration of the series differs between compounds
Settings: CIB1-GST / FITC-alphaIIb peptide fluorescence polarization; series mostly up to 114 µM; activity change, negative = inhibition: at the top concentration
How it was run: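 Fluorescence polarization competition: GST-tagged CIB1 (1 uM final) preincubated with compound 15 min at room temperature, then FITC-labelled alphaIIb peptide (100 nM final) added. After 15 min at room temperature, polarization read at Ex 480/Em 540.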
% is scaled to controls: 0 for no effect and ±100 for the full control effect.

Sequence of Calcium and integrin-binding protein 1 (Homo sapiens) (Q99828 whole entry, looked up): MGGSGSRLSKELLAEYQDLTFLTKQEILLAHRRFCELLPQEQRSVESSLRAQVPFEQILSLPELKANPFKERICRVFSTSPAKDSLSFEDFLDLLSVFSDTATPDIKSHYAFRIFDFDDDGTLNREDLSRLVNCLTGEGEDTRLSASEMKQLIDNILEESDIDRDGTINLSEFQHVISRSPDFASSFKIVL

| SMILES | activity change, negative = inhibition | Potency |
| --- | --- | --- |
| Fc1ccc(Nc2cc(-c3ccccc3)nc(-c3ccncc3)n2)cc1F | 5.17% (inactive) |  |
| Cc1cn([C@H]2C[C@H](N[S+](=O)([O-])Cc3ccc(Cl)cc3)[C@@H](CO)O2)c(=O)[nH]c1=O | 6.59% (inactive) |  |
| Cc1cc(C)n2ncc(C(=O)Nc3cccc(C(F)(F)F)c3)c2n1 | -1.6% (inactive) |  |
| Oc1ccc(CCc2ccccc2)c2cccnc12 | -7.25% (inactive) |  |
| NC(=O)C1CCN(c2nc(-c3ccc(Oc4ccccc4)cc3)cs2)CC1 | -0.992% (inactive) |  |
| CCOc1ccc(NC(=O)Nc2ccc(-c3nc4ccccc4[nH]3)cc2)cc1 | -3.49% (inactive) |  |
| O=C(c1ccccc1)N(C(=O)c1ccccc1)c1ncnc2c1C(c1ccccc1)c1c(ccc3ccccc13)O2 (stereo not given) | 1.59% (inactive) |  |
| Cc1cc(C)nc(NC(=S)N2CCN(Cc3c(F)cccc3Cl)CC2)c1 | -7.31% (inactive) |  |
| COc1cc(OC)c(C(CC(=O)N2CC(C)CC(C)C2)c2ccc3c(c2)OCO3)c(OC)c1 (stereo not given) | -2.11% [at 228 µM] (inactive) |  |
| Cc1ccnc(NC(=S)N2CCN(c3ccccc3C(F)(F)F)CC2)c1 |  | inactive |
| N#Cc1c(-c2ccc(OCCOCCOCCN)cc2)no[n+]1[O-] | -8.41% (inactive) |  |
| Cc1nc(C2=NC(c3ccccc3Cl)C3=C(CCCC3=O)N2)cs1 (stereo not given) | -11.2% (inactive) |  |
| Cn1c2cc(C#N)sc2c2cnn(Cc3ccc(F)cc3)c(=O)c21 | 1.78% (inactive) |  |
| Cc1cccc(OC2=NS(=O)(=O)c3ccccc32)c1 | 2.73% (inactive) |  |
| Cc1cc(-c2ccccc2)nc2c(C(=O)Nc3ccc4c(c3)CCC4)cnn12 | 1.99% (inactive) |  |
| O=C(NC(c1ccco1)c1cc(Cl)c2cccnc2c1O)c1ccc(F)c(F)c1 (stereo not given) | -6.74% (inactive) |  |
| CC(=O)NC(c1cc(Cl)c2ccccc2c1O)C1CC1 (stereo not given) | -0.272% (inactive) |  |
| FC(F)(F)c1ccccc1-c1nc(NCc2ccc(-c3ccc(Cl)c(Cl)c3)cc2)c2ccccc2n1 | 2.96% (inactive) |  |
| CC(=O)Nc1sc2c(c1-c1ccc(OC(F)(F)F)cc1)CCNC2 | -1.13% (inactive) |  |
| O=C(O)C1C2C(=O)N(c3ccccc3)C[C@@]23C=C[C@@H]1O3 (stereo not given in full) | 5.6% (inactive) |  |

| SMILES | activity change, negative = inhibition | Potency |
| --- | --- | --- |
| O=C(c1ccccc1O)N(Cc1ccco1)Cc1ccco1 | -6.24% (inactive) |  |
| COc1ccc(S(=O)(=O)N2CCN(S(=O)(=O)c3ccc(OC)cc3)CC2)cc1 | -0.0373% (inactive) |  |
| CC(=O)c1ccc(N2CCN(C(=O)c3ccc4c(c3)CCC(=O)N4)CC2)cc1 | -3.27% (inactive) |  |
| Cc1ccc(CNc2ncnc3ccc(-c4ccoc4)cc23)o1 | -16% (inactive) |  |
| Cc1ccc(NC(=O)c2ccc3c(c2)CCC(=O)N3)cc1C | -0.11% (inactive) |  |
| Cc1cc(C)n2ncc(C(=O)Nc3ccccc3C)c2n1 | 0.279% (inactive) |  |
| CN1CCOc2cc(S(=O)(=O)N3CCN(S(=O)(=O)c4c(F)cccc4F)CC3)cnc21 | 5.26% (inactive) |  |
| COc1ccc2cc3cc(C(=O)Nc4ccc(F)cc4)sc3nc2c1 | 1.5% (inactive) |  |
| N#Cc1c(-c2cccc(O)c2)no[n+]1[O-] | 0.79% (inactive) |  |
| COC(=O)c1ccccc1NC(=O)c1ccccc1OC(F)F | -0.0702% (inactive) |  |
| O=C(Oc1cccnc1)c1cccs1 | 7.7% (inactive) |  |
| Cc1ccccc1S(=O)(=O)N1CCc2cc(-c3nc(NC(=O)Cc4ccc5c(c4)OCO5)sc3C)ccc21 | 6.34% (inactive) |  |
| O=C(Cc1ccc(Cl)c(Cl)c1)Nc1ccc(S(=O)(=O)O)cc1 | -15.7% (inactive) |  |
| Cc1ccc(C)c(OCCn2c(CCNC(=O)C3CCCCC3)nc3ccccc32)c1 |  | inactive |
| COc1ccc(N2Cc3cccc(C(=O)O)c3C2=O)c(OC)c1 | -2.62% (inactive) |  |
| COc1cc(O)c(C(CC(=O)N2CCCC(c3ccccc3)C2)c2ccc3c(c2)OCO3)c(OC)c1 (stereo not given) | -0.998% [at 228 µM] (inactive) |  |
| O=C1C2=C(CN1c1ccccc1)NC(Nc1nc3ccccc3o1)=NC2c1ccccc1Cl (stereo not given) | -1.61% (inactive) |  |
| O=C1CCCC2=C1C(c1[nH]ncc1Cl)NC(=NCc1cccs1)N2 (stereo not given) | -2.05% (inactive) |  |
| Cc1cc2c(s1)c1cnn(Cc3ccccc3C)c(=O)c1n2C | 8.01% (inactive) |  |
| Cn1nnnc1Sc1ncnc2scc(-c3cccc(N)c3)c12 | 1.05% (inactive) |  |
